For 14 compounds, growth results are on record in PubChem BioAssay (NCI).

Some test systems named below: HCT-15 colon; HT29 colon; SNB-75 CNS; SNB-19 CNS; U251 CNS; PC-3 prostate; SK-MEL-5 melanoma; UACC-62 melanoma; LOX IMVI melanoma; SK-MEL-28 melanoma.
Experiment in all cases: NCI-60 one-dose screen, 48 h (100 = growth as untreated, 0 = no growth, -100 = all killed)
What all share (conditions): 10 µM unless noted

Compounds without any hit were thinned out: in the full panel of roughly 83,000, 20% have a hit.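 Results are percent growth after 48 hours of single-concentration exposure. 100 means growth as in untreated cells, lower positive values show inhibition; negative values down to -100 show cell death.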 Values without a mark were called inactive. Activity calls are given as the source filed them. Rule for the calls: active = growth percent below 10; inactive = the rest.

Regarding `CC(C)(C)OC(=O)Nc1ccc2c(c1)C(NC(=O)Nc1cccc(C#N)c1)CC(C)(C)O2` (stereo not given), the growth was 34.2% in the assay on HCT-15 colon; 55% in the assay with HT29 colon; 71.8% in the assay on SNB-75 CNS; 52.4% with SNB-19 CNS; 32.7% in the assay on U251 CNS; 30.5% in the assay on PC-3 prostate. Further, the growth with SK-MEL-5 melanoma is -5.57% (active); in the assay with UACC-62 melanoma it was 34.6%; in the assay with LOX IMVI melanoma it was 26.9%; in the assay on SK-MEL-28 melanoma, 74.7%.
`O=C(Cc1ccc(F)c(F)c1)Nc1cc(C2(C(F)(F)F)CC2)nn1Cc1ccccc1`: the growth in the assay on HCT-15 colon is 6.24% (active); in the assay on HT29 colon, 17.6%; with SNB-75 CNS, -14.9% (active); in the assay on SNB-19 CNS, 13.3%; in the assay with U251 CNS it was 4.6% (active); in the assay on PC-3 prostate it was -6.07% (active). Further, the growth in the assay with SK-MEL-5 melanoma was -80.8% (active); with UACC-62 melanoma, -10.3% (active); with LOX IMVI melanoma it was 5.44% (active); in the assay on SK-MEL-28 melanoma it was 18.6%.
Turning to `CCN(CCNc1ccc(C)c2sc3ccccc3c(=O)c12)CC(C)(C)O`, the growth with HCT-15 colon was 28.8%; in the assay with HT29 colon, 39.2%; in the assay with SNB-75 CNS, 73.7%; in the assay with SNB-19 CNS it was 78%; in the assay on U251 CNS, 49.7%; in the assay on PC-3 prostate, 71.4%. The growth is 75.9% in the assay with SK-MEL-5 melanoma, 53.6% with UACC-62 melanoma, 54.4% in the assay with LOX IMVI melanoma and 79.6% in the assay on SK-MEL-28 melanoma.
Turning to `CC1=CN2C(=O)C3C4=C(CCCC4)SC3N=C2CN1c1c(C)cccc1C` (stereo not given), the growth in the assay on HCT-15 colon was 49.8%; in the assay with HT29 colon it was 84%; in the assay on SNB-75 CNS it was 106%; in the assay with SNB-19 CNS, 104%; in the assay on U251 CNS it was 65%; with PC-3 prostate, 63.4%. Besides, the growth with SK-MEL-5 melanoma was 87.2%; with UACC-62 melanoma, 66.4%; with LOX IMVI melanoma, 79.2%; with SK-MEL-28 melanoma, 110%.
As for `COc1ccc(NC(=O)CSc2nnc(-c3cc(-c4ccc(S(N)(=O)=O)cc4)nc4ccccc34)n2-c2ccccc2)cc1`, the growth with HCT-15 colon was 89%; with HT29 colon, 86.4%; with SNB-75 CNS, 55.7%; in the assay on SNB-19 CNS, 82.5%; in the assay with U251 CNS, 85.5%; with PC-3 prostate it was 65.9%. The growth in the assay with SK-MEL-5 melanoma was 74.6%; in the assay with UACC-62 melanoma, 65.3%; in the assay with LOX IMVI melanoma, 90.3%; with SK-MEL-28 melanoma, 80.6%.
On to `CC1=C([Se]CC(OC(=O)CC[Se]c2ccccc2)C(=O)NCCCCCC(=O)OCc2ccccc2)C(=O)c2ccccc2C1=O` (stereo not given), for which the growth is 50.1% in the assay on HCT-15 colon; 41.2% with HT29 colon; 56.2% in the assay on SNB-75 CNS; 31% with SNB-19 CNS; 12.7% in the assay with U251 CNS; 30.7% with PC-3 prostate. In addition, the growth with SK-MEL-5 melanoma is -24.9% (active); in the assay on UACC-62 melanoma, 41.6%; in the assay on LOX IMVI melanoma, 10.3%; in the assay with SK-MEL-28 melanoma, 21.7%.
In the case of `NS(=O)(=O)c1ccc(-n2nc(C(=O)N/N=C\c3ccc(F)cc3)cc2-c2ccc(Cl)cc2)cc1`, the growth was 98.4% in the assay on HCT-15 colon; 118% in the assay with HT29 colon; 57.1% in the assay on SNB-75 CNS; 85.5% in the assay with SNB-19 CNS; 93.3% in the assay on U251 CNS; 81.9% in the assay on PC-3 prostate. The growth in the assay on SK-MEL-5 melanoma is 93.5%; with UACC-62 melanoma, 81.8%; with LOX IMVI melanoma, 90.9%; in the assay on SK-MEL-28 melanoma, 98.8%.
Take `O=c1[nH]ccc2nc(N3CCC(O)CC3)nc(Nc3ccc(N4CCOCC4)cc3)c12`: the growth was 31.2% with HCT-15 colon; 23.2% in the assay with HT29 colon; 63.5% with SNB-75 CNS; 97.1% in the assay with SNB-19 CNS; 88.2% in the assay on U251 CNS; 89.8% in the assay with PC-3 prostate. Also, the growth with SK-MEL-5 melanoma is 39%; with UACC-62 melanoma, 80.3%; in the assay with LOX IMVI melanoma it was 46.4%; in the assay with SK-MEL-28 melanoma, 82.6%.
Regarding `Fc1cnc(NC2CC2)nc1-c1cnc2ccc(N3CCOCC3)cn12`, the growth with HCT-15 colon is 1.15% (active); in the assay on HT29 colon it was 0.985% (active); with SNB-75 CNS, -42.9% (active); in the assay on SNB-19 CNS, 11.5%; with U251 CNS, 8.28% (active); with PC-3 prostate, 5.58% (active). For the same compound, the growth in the assay on SK-MEL-5 melanoma was -53.1% (active); with UACC-62 melanoma, -80.6% (active); in the assay on LOX IMVI melanoma, 4.17% (active); in the assay with SK-MEL-28 melanoma it was -4.09% (active).
Turning to `c1ccc2cc3nc4cc5ccccc5cc4nc3cc2c1`, the growth in the assay on HCT-15 colon was 96.9%; in the assay on HT29 colon, 103%; in the assay with SNB-75 CNS it was 89.3%; in the assay with SNB-19 CNS it was 97.2%; in the assay on U251 CNS, 101%; with PC-3 prostate it was 85%. The growth is 102% with SK-MEL-5 melanoma, 96.5% with UACC-62 melanoma, 86.1% in the assay with LOX IMVI melanoma and 96.9% in the assay on SK-MEL-28 melanoma.
For `COc1ccc(NC(=O)CSc2nc(C)c(C(C)=O)n2-c2ccc(Cl)cc2)cc1`, the growth in the assay on HCT-15 colon was 78.4%; in the assay with HT29 colon it was 84.2%; with SNB-75 CNS, 84.7%; with SNB-19 CNS, 90.9%; in the assay on U251 CNS, 105%; in the assay on PC-3 prostate, 96.3%. Besides, the growth with SK-MEL-5 melanoma is 93.7%; in the assay on UACC-62 melanoma, 70.2%; in the assay with LOX IMVI melanoma, 91%; in the assay on SK-MEL-28 melanoma it was 91.7%.
As for `NC(=N\N=C/c1cccc([N+](=O)[O-])c1)/C(N)=N\N=C/c1cccc([N+](=O)[O-])c1`, the growth in the assay on HCT-15 colon was 51.9%; with HT29 colon, 99.3%; with SNB-75 CNS, 35.1%; in the assay on SNB-19 CNS, 105%; in the assay on U251 CNS it was 76.6%; with PC-3 prostate, 72.2%. Also, the growth in the assay on SK-MEL-5 melanoma was 58.2%; in the assay on UACC-62 melanoma it was 65%; in the assay on LOX IMVI melanoma it was 82%; with SK-MEL-28 melanoma, 77.9%.
On to `CN(Cc1cnc2nc(N)nc(N)c2n1)c1ccc(C(=O)N[C@@H](CCc2nn[nH]n2)c2nn[nH]n2)cc1`, for which the growth in the assay on HCT-15 colon is 25.2%; in the assay on HT29 colon it was 27%; with SNB-75 CNS, 76.6%; in the assay with SNB-19 CNS, 53.4%; with U251 CNS, 50.6%; in the assay with PC-3 prostate, 32.6%. Moreover, the growth was 41.2% in the assay on SK-MEL-5 melanoma, 21.5% with UACC-62 melanoma, 16.1% in the assay with LOX IMVI melanoma and 103% with SK-MEL-28 melanoma.
As for `COc1ccc(N2CCN(c3nc(-c4cc(OC)c(OC)c(OC)c4)nc4ccccc34)CC2)cc1`, the growth in the assay on HCT-15 colon is 61.8%; in the assay on HT29 colon it was 81.5%; with SNB-75 CNS it was 84.5%; with SNB-19 CNS, 93.5%; with U251 CNS, 96.1%; in the assay on PC-3 prostate it was 41.3%. Also, the growth in the assay with SK-MEL-5 melanoma was 46.4%; with UACC-62 melanoma, 56%; with LOX IMVI melanoma, 79.3%; with SK-MEL-28 melanoma it was 87.1%.
